Measurements published in PubChem BioAssay (NCI).
About 79,000 compounds went through this panel and 15% of them were active in at least one assay; those are over-represented in the sample as a whole. The source made the active and inactive calls. No stated cut-off is given here; in the data, active means growth inhibition above about 70%; inactive means the rest.

Columns and labels:
[1] = NCI Yeast Anticancer Drug Screen. Data for the mec2-1 strain (AID 157); conditions: S. cerevisiae mec2-1 strain, hits give high values
How it was run: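 Test agents were screened against the mec2-1 yeast strain, with defined DNA repair or cell cycle alteration. Growth was scored as inhibition against vehicle-only controls.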

[2] = NCI Yeast Anticancer Drug Screen. Data for the rad14 strain (AID 159);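 further: 0% = growth of vehicle-treated control cultures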; conditions: S. cerevisiae rad14 strain growth inhibition, hits give high values
How it was run: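 Here, inhibition of yeast growth was measured after compound exposure, using a strain with a genetic defect in DNA damage repair and vehicle-treated cultures as the reference.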

[3] = NCI Yeast Anticancer Drug Screen. Data for the sgs1 mgt1 strain (AID 161);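 further: 0% = growth of cultures given vehicle only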; conditions: S. cerevisiae sgs1 mgt1 strain, hits give high values
How it was run: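 Mutant yeast exposed to compound; growth scored against vehicle-only wells.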

[4] = NCI Yeast Anticancer Drug Screen. Data for the CLN2oe strain (AID 163);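 further: 0% = growth of vehicle-only control cultures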; conditions: S. cerevisiae CLN2oe strain, hits give high values
How it was run: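 Here, growth inhibition in a cell-cycle-altered yeast strain after compound exposure was quantified against vehicle control growth.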

[5] = NCI Yeast Anticancer Drug Screen. Data for the cln2 rad14 strain (AID 165);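 further: 0% = growth equal to vehicle treated cultures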; conditions: S. cerevisiae cln2 rad14 strain, hits give high values
How it was run: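 Growth of compound-exposed yeast (cln2 rad14 genotype) measured and expressed as inhibition relative to vehicle.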

[6] = NCI Yeast Anticancer Drug Screen. Data for the bub3 strain (AID 167); conditions: S. cerevisiae bub3 mutant strain, hits give high values
How it was run: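 Whole-cell yeast assay. The mutant strain was incubated with compounds, and growth inhibition was determined by comparison with vehicle-treated cells.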

[7] = NCI Yeast Anticancer Drug Screen. Data for the wt2 strain (AID 169);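 further: 0% = growth of vehicle-treated yeast cultures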; conditions: S. cerevisiae wt2 strain growth inhibition, hits give high values
How it was run: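 Genetically defined yeast strains from a DNA-repair/cell-cycle panel were used. Compound-exposed yeast growth was measured, and the inhibition was calculated relative to vehicle treatment.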

[8] = NCI Yeast Anticancer Drug Screen. Data for the mlh1 strain (AID 171);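 further: 0% = growth of vehicle-treated control cultures of the same strain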; conditions: S. cerevisiae mlh1 strain growth inhibition, hits give high values
How it was run: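 Here the genetically defined yeast mutant is grown with each compound, and the extent to which its growth falls below that of vehicle-exposed cells is reported.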

[9] = NCI Yeast Anticancer Drug Screen. Data for the sgs1 strain (AID 173);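 further: 0% = growth of vehicle-only control cultures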; conditions: S. cerevisiae sgs1 mutant, hits give high values
How it was run: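 Relative growth inhibition, referenced to vehicle, was determined in a yeast strain with a defined alteration affecting DNA damage repair or cell cycle control after compound exposure.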

[10] = NCI Yeast Anticancer Drug Screen. Data for the mlh1 rad18 strain (AID 175); conditions: S. cerevisiae mlh1 rad18 strain growth inhibition, hits give high values
How it was run: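 In this whole-cell yeast screen, a strain with altered DNA damage repair is challenged with compound, and its growth is measured against matched vehicle-treated controls.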

[11] = NCI Yeast Anticancer Drug Screen. Data for the rad18 strain (AID 177); conditions: S. cerevisiae rad18 mutant growth inhibition, hits give high values
How it was run: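 Screen uses a yeast strain with a defined lesion in DNA damage repair; compound effect is read as loss of growth compared to untreated vehicle cultures.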

[12] = NCI Yeast Anticancer Drug Screen. Data for the rad52 strain (AID 147);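 further: 0% = growth of vehicle-treated control cultures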; conditions: S. cerevisiae rad52 mutant growth inhibition, hits give high values
How it was run: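 Measured: yeast growth inhibition. System: strain with a defined DNA damage repair alteration. Reference: vehicle-treated control cultures.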

[13] = NCI Yeast Anticancer Drug Screen. Data for the wt1 strain (AID 149);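 further: 0% = growth of vehicle-treated wt1 cultures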; conditions: S. cerevisiae wt1 strain (SPY 50644) growth inhibition, hits give high values
How it was run: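 Measured: growth of wt1 yeast under compound versus vehicle treatment, reported as inhibition.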

[14] = NCI Yeast Anticancer Drug Screen. Data for the rad50EPP+ strain (AID 151);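 further: 0% = growth of vehicle-treated control cultures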; conditions: S. cerevisiae rad50 mutant strain, hits give high values
How it was run: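 One strain with a rad50 alteration (rad50EPP+) was compound-treated, its growth then compared to that of vehicle controls.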

[15] = NCI Yeast Anticancer Drug Screen. Data for the mgt1 strain (AID 153); conditions: S. cerevisiae mgt1 mutant growth inhibition, hits give high values
How it was run: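 After exposure of the mgt1 yeast mutant to compound, growth was measured and reported as inhibition compared with vehicle controls.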

[16] = NCI Yeast Anticancer Drug Screen. Data for the rad50 strain (AID 155);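 further: 0% = growth of vehicle-only cultures of the same strain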; conditions: S. cerevisiae rad50 strain growth inhibition, hits give high values
How it was run: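 Growth of the mutant yeast was measured after compound exposure and referenced to vehicle-treated cultures.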

[17] = at 5.0 µM (retest, dose inferred, filed as 0.5)
[18] = at 50.0 µM (retest, dose inferred, filed as 5.0)

Measured: growth inhibition

O=c1oc2ccccc2c(O)c1C(c1ccc2ccccc2c1)c1c(O)c2ccccc2oc1=O
inactive: [1]; [17] 17% | [1]; at 11.0 µM 31% | [2]; at 1.2 µM 12% | [2]; at 3.7 µM 21% | [2]; at 11.0 µM 26% | [2]; at 33.0 µM 66% | [3]; [17] -24% | [3]; at 50.0 µM 46.1% | [4]; at 1.2 µM 7% | [4]; at 3.7 µM 21% | [4]; at 11.0 µM 27% | [5]; [17] 19% | [5]; at 50.0 µM 40.2% | [6]; at 1.2 µM 8% | [6]; at 3.7 µM -8% | [6]; [17] 10% | [6]; at 11.0 µM 22% | [6]; at 33.0 µM 55% | [6]; at 50.0 µM 28.4% | [7]; at 1.2 µM -25% | [7]; at 3.7 µM -21% | [7]; at 11.0 µM 38% | [8]; at 1.2 µM -1% | [8]; at 3.7 µM 20% | [8]; at 11.0 µM 33% | [9]; at 1.2 µM 27% | [9]; at 3.7 µM 30% | [9]; at 11.0 µM 36% | [10]; [17] 12% | [10]; [18] 40% | [11]; at 1.2 µM 10% | [11]; at 3.7 µM 7% | [11]; at 11.0 µM 33% | [11]; at 33.0 µM 55%
active: [1]; at 33.0 µM 76% | [1]; [18] 78% | [1]; at 50.0 µM 86.5% | [1]; at 100.0 µM 98% | [2]; at 100.0 µM 99% | [3]; [18] 92% | [4]; at 33.0 µM 78% | [4]; at 100.0 µM 97% | [5]; [18] 96% | [6]; [18] 93% | [6]; at 100.0 µM 97% | [7]; at 33.0 µM 97% | [7]; at 100.0 µM 94% | [8]; at 33.0 µM 75% | [8]; at 100.0 µM 99% | [9]; at 33.0 µM 73% | [9]; at 100.0 µM 98% | [10]; at 50.0 µM 80% | [11]; at 100.0 µM 98%

Oc1ccc2nc3ccccc3nc2c1
inactive: [12]; at 1.2 µM -1% | [12]; at 3.7 µM 4% | [12]; at 11.0 µM 24% | [12]; at 33.0 µM 64% | [13]; at 1.2 µM 1% | [13]; at 3.7 µM 6% | [13]; at 11.0 µM 21% | [13]; at 33.0 µM 26% | [14]; at 1.2 µM -1% | [14]; at 3.7 µM -2% | [14]; at 11.0 µM 23% | [15]; at 1.2 µM -2% | [15]; at 3.7 µM -5% | [15]; at 11.0 µM 10% | [15]; at 33.0 µM 43% | [16]; at 1.2 µM 2% | [16]; at 3.7 µM 5% | [16]; [17] 9% | [16]; at 11.0 µM 23% | [16]; at 33.0 µM 68% | [1]; at 1.2 µM 2% | [1]; at 3.7 µM 7% | [1]; [17] 13% | [1]; at 11.0 µM 24% | [1]; at 33.0 µM 52% | [1]; [18] 58% | [2]; at 1.2 µM 1% | [2]; at 3.7 µM 5% | [2]; at 11.0 µM 18% | [2]; at 33.0 µM 31% | [3]; [17] -3% | [3]; [18] 20% | [3]; at 50.0 µM 48.5% | [4]; at 1.2 µM 4% | [4]; at 3.7 µM 2% | [4]; at 11.0 µM 11% | [4]; at 33.0 µM 22% | [4]; at 100.0 µM 67% | [5]; [17] 19% | [5]; [18] 20% | [5]; at 50.0 µM 65.5% | [6]; at 1.2 µM 2% | [6]; at 3.7 µM 5% | [6]; [17] -8% | [6]; at 11.0 µM 29% | [6]; at 33.0 µM 46% | [6]; [18] 61% | [7]; at 1.2 µM -1% | [7]; at 3.7 µM 4% | [7]; at 11.0 µM 13% | [7]; at 33.0 µM 27% | [8]; at 1.2 µM -3% | [8]; at 3.7 µM -2% | [8]; at 11.0 µM 11% | [8]; at 33.0 µM 27% | [9]; at 1.2 µM -2% | [9]; at 3.7 µM 2% | [9]; at 11.0 µM 18% | [9]; at 33.0 µM 29% | [10]; [17] 35% | [11]; at 1.2 µM -3% | [11]; at 3.7 µM 8% | [11]; at 11.0 µM 15% | [11]; at 33.0 µM 54%
active: [12]; at 100.0 µM 95% | [13]; at 100.0 µM 72% | [14]; at 33.0 µM 77% | [14]; at 100.0 µM 96% | [15]; at 100.0 µM 80% | [16]; [18] 89% | [16]; at 50.0 µM 91.5% | [16]; at 100.0 µM 92% | [1]; at 50.0 µM 72.7% | [1]; at 100.0 µM 95% | [2]; at 100.0 µM 85% | [6]; at 50.0 µM 88% | [6]; at 100.0 µM 82% | [7]; at 100.0 µM 73% | [8]; at 100.0 µM 80% | [9]; at 100.0 µM 84% | [10]; [18] 82% | [10]; at 50.0 µM 86.8% | [11]; at 100.0 µM 91%

Cc1ccc2nc3sc(=O)sc3nc2c1
active: [12]; at 11.0 µM 99% | [12]; at 33.0 µM 98% | [12]; at 100.0 µM 96% | [13]; at 11.0 µM 88% | [13]; at 33.0 µM 98% | [13]; at 100.0 µM 97% | [14]; at 11.0 µM 79% | [14]; at 33.0 µM 96% | [14]; at 100.0 µM 95% | [15]; at 11.0 µM 96% | [15]; at 33.0 µM 98% | [15]; at 100.0 µM 98% | [16]; at 11.0 µM 96% | [16]; at 33.0 µM 97% | [16]; [18] 92% | [16]; at 50.0 µM 97% | [16]; at 100.0 µM 96% | [1]; at 11.0 µM 98% | [1]; at 33.0 µM 98% | [1]; [18] 97% | [1]; at 50.0 µM 93.8% | [1]; at 100.0 µM 97% | [2]; at 11.0 µM 99% | [2]; at 33.0 µM 98% | [2]; at 100.0 µM 97% | [3]; [18] 94% | [3]; at 50.0 µM 98.1% | [4]; at 33.0 µM 94% | [4]; at 100.0 µM 97% | [5]; [18] 89% | [5]; at 50.0 µM 92% | [6]; at 33.0 µM 97% | [6]; [18] 91% | [6]; at 50.0 µM 97% | [6]; at 100.0 µM 95% | [7]; at 11.0 µM 95% | [7]; at 33.0 µM 98% | [7]; at 100.0 µM 97% | [8]; at 11.0 µM 98% | [8]; at 33.0 µM 98% | [8]; at 100.0 µM 95% | [9]; at 11.0 µM 97% | [9]; at 33.0 µM 97% | [9]; at 100.0 µM 96% | [10]; [18] 91% | [10]; at 50.0 µM 96.2%
inactive: [12]; at 1.2 µM 48% | [12]; at 3.7 µM 66% | [13]; at 1.2 µM -2% | [13]; at 3.7 µM 22% | [14]; at 1.2 µM 26% | [14]; at 3.7 µM 49% | [15]; at 1.2 µM 22% | [15]; at 3.7 µM 40% | [16]; at 1.2 µM 13% | [16]; at 3.7 µM 27% | [16]; [17] 27% | [1]; at 1.2 µM 16% | [1]; at 3.7 µM 37% | [1]; [17] -7% | [2]; at 1.2 µM 14% | [2]; at 3.7 µM 33% | [3]; [17] 13% | [4]; at 1.2 µM -15% | [4]; at 3.7 µM 7% | [4]; at 11.0 µM 37% | [5]; [17] 30% | [6]; at 1.2 µM -2% | [6]; at 3.7 µM 14% | [6]; [17] 59% | [6]; at 11.0 µM 52% | [7]; at 1.2 µM 11% | [7]; at 3.7 µM 34% | [8]; at 1.2 µM 27% | [8]; at 3.7 µM 50% | [9]; at 1.2 µM 42% | [9]; at 3.7 µM 68% | [10]; [17] 38%
